# In PubChem BioAssay (NCATS):
# Records with an inconclusive call do not appear. Entries that show only a call come without a potency. Calls of active or inactive are those of the source. Unless noted, the call rests on the fitted dose curve; in most records, active means well fitted curve in the direction sought with a large enough effect; inconclusive means small, poorly fitted or top-dose-only effect, or another doubt; inactive means no such curve, though single readings can be large; an effect the other way counts as inactive or inconclusive.
# What was measured:
# [1] = AP1 Signaling Pathway (AID 357; active means well fitted curve in either direction with a large enough effect, not every such curve was filed as active); settings: ME-180 AP-1-bla reporter, EGF-induced, beta-lactamase ratio, 5 h; at 7.69 µM (top of the series) unless noted
# Method in brief: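 AP-1-bla ME-180 cells with beta-lactamase reporter under AP-1 response element, stimulated with EC50 EGF; compounds titrated, 5 hours at 37 degrees Celsius. CCF4 read at 460/530 nm ratio; positive and negative modulators judged by AC50.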
# [2] = target: Cytochrome P450 1A2 (Homo sapiens) (UniProt P05177); assay: p450-cyp1a2 (AID 410; calls by dose curve)
# Method in brief: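 Inhibition was calculated relative to 57 uM furafylline (full inhibition). The reaction used human CYP1A2 at 20nM with Luciferin-ME at its Km, 100uM, driven by an NADPH-regenerating system for 60 min at room temperature.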
# [3] = NFAT Signaling Pathway (AID 444; active means well fitted curve in either direction with a large enough effect, not every such curve was filed as active;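 further: carbachol stimulus at about its EC50 of 1 µM final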); settings: Jurkat NFAT-bla M1, carbachol, beta-lactamase ratio, 5 h; at 7.69 µM (top of the series) unless noted
# Method in brief: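 Jurkat cells carrying an NFAT-driven β-lactamase reporter and co-transfected muscarinic M1 receptor were treated with compound plus carbachol (1 uM final, an EC50 level) for 5 h at 37 °C. CCF4 loading followed for 1 h at RT; 460/530 nm ratio gave %activity.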
# [4] = Stat Signaling Pathway (AID 446; active means well fitted curve in either direction with a large enough effect, not every such curve was filed as active;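 further: ME-180 cervical cancer cells given 40 pM IL-6 alongside compound; SIE-controlled beta-lactamase reporter measured as 460/530 nm FRET emission ratio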); settings: ME-180 SIE beta-lactamase reporter, IL-6 stimulated, 5 h; at 7.69 µM (top of the series) unless noted
# Method in brief: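 Reporter line: ME-180 cervical carcinoma, SIE-beta-lactamase. Treatment: compound with 40 pM IL-6, 5 hrs, 37 C, in low-serum OPTI-MEM with 10 mM HEPES pH 7.3. Detection: 460/530 nm fluorescence.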
# [5] = target: Glucocorticoid receptor (Homo sapiens) (UniProt P04150); assay: GR-GFP Redistribution (AID 450;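 active means compounds whose dose series gives a full or clear partial fitted curve of increased nuclear translocation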; further: potency means the concentration at half of the fitted maximal effect); settings: U2OS GR-GFP nuclear translocation, laser cytometry, 2 h
# [6] = target: Glucocorticoid receptor (Homo sapiens) (UniProt P04150); assay: GR-EFC Redistribution (AID 451; calls by dose curve; further: potency means the concentration at half of the fitted maximal effect); settings: CHO-K1 GR-EFC translocation, beta-gal luminescence, 2 h
# Method in brief: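 CHO-K1 cells stably expressing nuclear-localized β-gal enzyme acceptor and GR fused C-terminally to the enzyme donor fragment; ligand-driven nuclear translocation restores β-gal by complementation. Compounds titrated up to 46 uM final, 2 h at 37 °C; luminescence read.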
# [7] = target: Mitogen-activated protein kinase 10 (Mus musculus) (UniProt Q61831); assay: JNK3 AlphaScreen Assay (AID 530; active means well fitted curve in either direction with a large enough effect, not every such curve was filed as active;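 further: kinase came from lysate of stimulated human HepG2 cells; signal reports phosphorylation of biotinylated GST-cJun 1-79 at Ser73 with 10 µM ATP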)
# Method in brief: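 JNK3 came from HepG2 lysates pre-activated with IL-1beta and TNF-alpha and phosphorylated biotinylated GST-cJun (1-79) at 10 uM ATP, pH 7.6, room temperature. Compounds were titrated. AlphaScreen signal used anti-phospho-cJun (Ser73) antibody.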
# [8] = target: 3',5'-cyclic-AMP phosphodiesterase 4B (Homo sapiens) (UniProt Q07343); assay: qHTS Assay for Inhibitors of PDE-IV (AID 607; active means well fitted activation curve with a large enough effect in the main read-out, with a control signal flat, not every such curve was filed as active)
# Method in brief: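 Cell-based read-out of cAMP via a modified cyclic nucleotide-gated channel and membrane potential dye (535/590 nm) in HEK293 cells expressing PDE4 endogenously. Compounds tested up to 22.9 uM final; 100 uM RO 20-1724 reference.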
# [9] = qHTS Assay for Lipid Storage Modulators (AID 1519; calls by dose curve); settings: Drosophila S3 cells, BODIPY lipid droplet/cell ratio, laser cytometry, cells loaded with oleic acid
# Method in brief: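 Cells seeded at 5,000 per well were treated with compounds over a concentration series and loaded with oleic acid (400 uM, as added). Lipid droplet fluorescence (488 nm excitation, 500-530 nm channel) was read by laser-scanning cytometry and normalized to 20 uM Triacsin C.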
# [10] = target: ATP-dependent 6-phosphofructokinase (Trypanosoma brucei brucei) (UniProt O15648); assay: qHTS Assay to Find Inhibitors of T. brucei phosphofructokinase: hit validation (AID 492961);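 further: luminescence reports ADP formed as PFK phosphorylates fructose-6-phosphate with ATP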
# Method in brief: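 Reaction: 0.1 M triethanolamine pH 8.0, 5 mM MgCl2, F6P 0.5 mM, ATP 0.1 mM, PFK 1.25 nM, 45 min RT. Read-out: ADP-Glo luminescence. Analysis: concentration-response fits, classed by r2 and efficacy.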
# [11] = target: Ubiquitin carboxyl-terminal hydrolase 1 (Homo sapiens) (UniProt O94782); assay: Inhibitors of USP1/UAF1: Pilot qHTS (AID 504865);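 further: rhodamine fluorescence freed from ubiquitin-rhodamine substrate followed over time; top concentration of the series differs between compounds; nearly all actives have a fitted effect of over 35% in size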
# Method in brief: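 Kinetic fluorescence assay: 1nM USP1/UAF1, 15 min compound preincubation, then 150nM Ub-Rho; 480/540 nm.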
# [12] = target: Luciferin 4-monooxygenase (Photinus pyralis) (UniProt P08659); assay: Biochemical firefly luciferase enzyme assay for NPC (AID 624030);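 further: purified P. pyralis luciferase at 10 nM with luciferin and ATP substrate; nearly all actives have a fitted effect of over 70% in size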
# Method in brief: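 Counter-screen for direct inhibition of the luciferase enzyme by approved-drug library compounds, run at 10 nM enzyme in 50 mM Tris acetate (final). Luminescence was read within 5 min of enzyme-buffer addition and normalized to PTC124 versus DMSO (0%).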
# [13] = S16 Schwann cell viability assay (CellTiter-Glo assay) (AID 624031);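 further: cellular ATP luminescence as a viability measure; nearly all actives have a fitted effect of over 70% in size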
# Method in brief: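 This viability control uses native rat S16 Schwann cells grown in DMEM plus 10% FBS. After a 24 h compound treatment at 37 °C, CellTiter-Glo luminescence reports ATP content, scaled against DMSO-treated and cell-free wells.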
# [14] = S16 Schwann cell PMP22 intronic element firefly luciferase assay (AID 624032); further: nearly all actives have a fitted effect of over 30% in size
# Method in brief: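 Rat S16 Schwann cells stably carrying a PMP22 intronic element-driven Fluc reporter were seeded overnight, then exposed to compounds for 24 h at 37 °C. Luminescence was normalized to PTC124 (positive control) and DMSO (0% activity).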
# [15] = S16 Schwann cell PMP22 intronic element beta-lactamase assay (AID 624044; calls by dose curve; further: nearly all actives have a fitted effect of over 15% in size)
# Method in brief: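 Rat S16 Schwann cells with beta-Lac driven by a PMP22 intronic element, compound-treated 24 h at 37 °C. LiveBLAzer FRET B/G read: 460 nm normalized to potassium clavulanate vs DMSO; 535 nm FRET as viability; concentration-effect curves classified.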
# [16] = qHTS profiling for inhibitors of Plasmodium falciparum proliferation (AID 504749); further: nearly all actives have a fitted effect of over 60% in size; settings: P. falciparum in erythrocytes, SYBR Green DNA, 72 h, at 12.8 µM (top of the series)
# Method in brief: (§1)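 P. falciparum-infected erythrocytes (0.3% parasitemia, 2.5% hematocrit final) were exposed to compounds for 72 h at 37 C in 5% CO2, then lysed with SYBR Green buffer overnight at room temperature; parasite DNA fluorescence was normalized to artemisinin and DMSO controls.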
# 3D7 = assay: as above; settings: P. falciparum in erythrocytes, SYBR Green DNA, 72 h; series mostly up to 12.8 µM
# Method in brief: as §1
# 7G8 = assay: as above; settings: P. falciparum in erythrocytes, SYBR Green DNA, 72 h; series mostly up to 12.8 µM
# Method in brief: as §1
# AA1029 = assay: as above; settings: P. falciparum in erythrocytes, SYBR Green DNA, 72 h; series mostly up to 12.8 µM
# Method in brief: as §1
# AS120 = assay: as above; settings: P. falciparum in erythrocytes, SYBR Green DNA, 72 h; series mostly up to 28.7 µM
# Method in brief: as §1
# ATS189 = assay: as above; settings: P. falciparum in erythrocytes, SYBR Green DNA, 72 h; series mostly up to 12.8 µM
# Method in brief: as §1
# C2A = assay: as above; settings: P. falciparum in erythrocytes, SYBR Green DNA, 72 h; series mostly up to 12.8 µM
# Method in brief: as §1
# CP185 = assay: as above; settings: P. falciparum in erythrocytes, SYBR Green DNA, 72 h; series mostly up to 12.8 µM
# Method in brief: as §1
# CP191 = assay: as above; settings: P. falciparum in erythrocytes, SYBR Green DNA, 72 h; series mostly up to 12.8 µM
# Method in brief: as §1
# CP192 = assay: as above; settings: P. falciparum in erythrocytes, SYBR Green DNA, 72 h; series mostly up to 28.7 µM
# Method in brief: as §1
# CP194 = assay: as above; settings: P. falciparum in erythrocytes, SYBR Green DNA, 72 h; series mostly up to 12.8 µM
# Method in brief: as §1
# CP201 = assay: as above; settings: P. falciparum in erythrocytes, SYBR Green DNA, 72 h; series mostly up to 12.8 µM
# Method in brief: as §1
# CP203 = assay: as above; settings: P. falciparum in erythrocytes, SYBR Green DNA, 72 h; series mostly up to 12.8 µM
# Method in brief: as §1
# CP211 = assay: as above; settings: P. falciparum in erythrocytes, SYBR Green DNA, 72 h; series mostly up to 12.8 µM
# Method in brief: as §1
# CP215 = assay: as above; settings: P. falciparum in erythrocytes, SYBR Green DNA, 72 h; series mostly up to 28.7 µM
# Method in brief: as §1
# CP217 = assay: as above; settings: P. falciparum in erythrocytes, SYBR Green DNA, 72 h; series mostly up to 12.8 µM
# Method in brief: as §1
# CP237 = assay: as above; settings: P. falciparum in erythrocytes, SYBR Green DNA, 72 h; series mostly up to 12.8 µM
# Method in brief: as §1
# CP238 = assay: as above; settings: P. falciparum in erythrocytes, SYBR Green DNA, 72 h; series mostly up to 12.8 µM
# Method in brief: as §1
# CP247 = assay: as above; settings: P. falciparum in erythrocytes, SYBR Green DNA, 72 h; series mostly up to 12.8 µM
# Method in brief: as §1
# CP250 = assay: as above; settings: P. falciparum in erythrocytes, SYBR Green DNA, 72 h; series mostly up to 12.8 µM
# Method in brief: as §1
# Glucocorticoid receptor (Homo sapiens), sequence (P04150 whole entry, looked up, the tested form may be a part): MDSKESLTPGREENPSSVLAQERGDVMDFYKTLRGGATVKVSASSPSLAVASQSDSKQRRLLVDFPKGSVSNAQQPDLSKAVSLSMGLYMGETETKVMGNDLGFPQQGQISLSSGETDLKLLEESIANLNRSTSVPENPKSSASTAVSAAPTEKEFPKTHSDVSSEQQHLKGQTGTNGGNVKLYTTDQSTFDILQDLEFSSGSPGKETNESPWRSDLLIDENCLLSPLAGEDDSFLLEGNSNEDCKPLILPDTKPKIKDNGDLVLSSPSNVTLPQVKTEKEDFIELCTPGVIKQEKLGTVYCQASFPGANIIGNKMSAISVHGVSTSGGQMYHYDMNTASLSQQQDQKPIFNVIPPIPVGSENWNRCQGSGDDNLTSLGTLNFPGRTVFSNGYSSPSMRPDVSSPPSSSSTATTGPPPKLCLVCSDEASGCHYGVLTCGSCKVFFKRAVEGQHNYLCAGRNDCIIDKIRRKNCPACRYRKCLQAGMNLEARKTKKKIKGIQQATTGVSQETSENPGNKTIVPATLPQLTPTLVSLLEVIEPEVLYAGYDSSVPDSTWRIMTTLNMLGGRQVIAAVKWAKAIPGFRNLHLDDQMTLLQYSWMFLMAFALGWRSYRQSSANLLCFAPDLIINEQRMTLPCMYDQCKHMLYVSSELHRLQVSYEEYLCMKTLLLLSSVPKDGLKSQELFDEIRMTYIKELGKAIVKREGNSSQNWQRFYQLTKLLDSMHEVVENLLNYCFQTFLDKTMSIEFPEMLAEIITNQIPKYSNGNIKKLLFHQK
# Cytochrome P450 1A2 (Homo sapiens), sequence (P05177 whole entry, looked up): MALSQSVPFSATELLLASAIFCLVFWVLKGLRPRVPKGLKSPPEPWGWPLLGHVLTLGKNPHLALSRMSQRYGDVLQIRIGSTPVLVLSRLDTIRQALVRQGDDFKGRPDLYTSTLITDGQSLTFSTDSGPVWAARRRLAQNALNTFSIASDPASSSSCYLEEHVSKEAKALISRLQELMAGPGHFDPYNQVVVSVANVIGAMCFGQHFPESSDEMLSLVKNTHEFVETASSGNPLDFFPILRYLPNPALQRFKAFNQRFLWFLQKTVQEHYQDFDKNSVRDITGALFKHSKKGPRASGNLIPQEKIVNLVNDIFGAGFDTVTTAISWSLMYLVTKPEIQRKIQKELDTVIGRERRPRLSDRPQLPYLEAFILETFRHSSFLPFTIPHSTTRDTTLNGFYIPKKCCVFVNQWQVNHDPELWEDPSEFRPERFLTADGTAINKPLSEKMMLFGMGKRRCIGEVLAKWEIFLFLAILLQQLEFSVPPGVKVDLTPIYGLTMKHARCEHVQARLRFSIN
# ATP-dependent 6-phosphofructokinase (Trypanosoma brucei brucei), sequence (O15648 whole entry, looked up): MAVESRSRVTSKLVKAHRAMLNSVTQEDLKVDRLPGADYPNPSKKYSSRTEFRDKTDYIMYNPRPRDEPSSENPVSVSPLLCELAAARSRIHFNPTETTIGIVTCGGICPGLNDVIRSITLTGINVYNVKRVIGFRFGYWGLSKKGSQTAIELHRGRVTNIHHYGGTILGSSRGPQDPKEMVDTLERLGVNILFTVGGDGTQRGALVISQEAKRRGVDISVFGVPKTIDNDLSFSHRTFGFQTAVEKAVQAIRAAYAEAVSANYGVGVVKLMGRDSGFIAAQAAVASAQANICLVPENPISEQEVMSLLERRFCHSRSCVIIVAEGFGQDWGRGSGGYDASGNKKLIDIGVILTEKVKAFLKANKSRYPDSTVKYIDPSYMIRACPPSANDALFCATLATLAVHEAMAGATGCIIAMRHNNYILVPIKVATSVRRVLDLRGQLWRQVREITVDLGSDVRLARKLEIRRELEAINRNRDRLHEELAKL
# Ubiquitin carboxyl-terminal hydrolase 1 (Homo sapiens), sequence (O94782 whole entry, looked up): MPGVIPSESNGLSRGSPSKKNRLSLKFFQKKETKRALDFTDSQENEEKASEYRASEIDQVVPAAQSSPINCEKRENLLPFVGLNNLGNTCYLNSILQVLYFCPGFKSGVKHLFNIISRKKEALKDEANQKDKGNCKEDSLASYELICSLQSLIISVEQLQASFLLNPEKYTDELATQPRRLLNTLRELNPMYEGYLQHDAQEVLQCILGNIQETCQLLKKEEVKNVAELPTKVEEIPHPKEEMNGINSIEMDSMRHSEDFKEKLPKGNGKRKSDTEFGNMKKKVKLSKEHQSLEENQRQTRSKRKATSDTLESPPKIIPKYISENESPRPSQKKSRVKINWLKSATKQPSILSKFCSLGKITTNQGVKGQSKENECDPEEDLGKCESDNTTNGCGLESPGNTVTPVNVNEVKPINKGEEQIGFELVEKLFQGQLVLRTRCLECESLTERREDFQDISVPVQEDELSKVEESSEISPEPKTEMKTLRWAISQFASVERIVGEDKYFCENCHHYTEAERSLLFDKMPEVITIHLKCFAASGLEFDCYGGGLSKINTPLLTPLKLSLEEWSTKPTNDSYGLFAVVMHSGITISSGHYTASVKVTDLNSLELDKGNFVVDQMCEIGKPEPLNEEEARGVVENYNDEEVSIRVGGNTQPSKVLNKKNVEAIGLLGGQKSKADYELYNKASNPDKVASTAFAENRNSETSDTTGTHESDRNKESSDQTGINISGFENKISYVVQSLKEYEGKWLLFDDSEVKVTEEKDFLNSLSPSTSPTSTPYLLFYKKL
# Luciferin 4-monooxygenase (Photinus pyralis), sequence (P08659 whole entry, looked up): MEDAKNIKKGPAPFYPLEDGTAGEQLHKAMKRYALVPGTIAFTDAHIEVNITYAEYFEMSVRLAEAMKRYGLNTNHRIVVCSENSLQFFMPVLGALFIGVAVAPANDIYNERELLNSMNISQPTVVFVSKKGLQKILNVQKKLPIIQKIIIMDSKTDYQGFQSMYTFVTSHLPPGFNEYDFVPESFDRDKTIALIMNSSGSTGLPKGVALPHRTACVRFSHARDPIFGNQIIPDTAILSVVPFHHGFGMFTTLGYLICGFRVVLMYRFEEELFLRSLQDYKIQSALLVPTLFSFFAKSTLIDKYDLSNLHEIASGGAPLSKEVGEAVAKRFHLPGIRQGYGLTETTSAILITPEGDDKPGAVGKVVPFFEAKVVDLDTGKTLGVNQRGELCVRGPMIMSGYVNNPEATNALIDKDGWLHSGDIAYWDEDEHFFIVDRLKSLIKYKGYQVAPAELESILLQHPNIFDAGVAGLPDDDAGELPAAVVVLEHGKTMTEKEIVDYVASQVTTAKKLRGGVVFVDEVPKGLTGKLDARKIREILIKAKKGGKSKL
# 3',5'-cyclic-AMP phosphodiesterase 4B (Homo sapiens), sequence (Q07343 whole entry, looked up): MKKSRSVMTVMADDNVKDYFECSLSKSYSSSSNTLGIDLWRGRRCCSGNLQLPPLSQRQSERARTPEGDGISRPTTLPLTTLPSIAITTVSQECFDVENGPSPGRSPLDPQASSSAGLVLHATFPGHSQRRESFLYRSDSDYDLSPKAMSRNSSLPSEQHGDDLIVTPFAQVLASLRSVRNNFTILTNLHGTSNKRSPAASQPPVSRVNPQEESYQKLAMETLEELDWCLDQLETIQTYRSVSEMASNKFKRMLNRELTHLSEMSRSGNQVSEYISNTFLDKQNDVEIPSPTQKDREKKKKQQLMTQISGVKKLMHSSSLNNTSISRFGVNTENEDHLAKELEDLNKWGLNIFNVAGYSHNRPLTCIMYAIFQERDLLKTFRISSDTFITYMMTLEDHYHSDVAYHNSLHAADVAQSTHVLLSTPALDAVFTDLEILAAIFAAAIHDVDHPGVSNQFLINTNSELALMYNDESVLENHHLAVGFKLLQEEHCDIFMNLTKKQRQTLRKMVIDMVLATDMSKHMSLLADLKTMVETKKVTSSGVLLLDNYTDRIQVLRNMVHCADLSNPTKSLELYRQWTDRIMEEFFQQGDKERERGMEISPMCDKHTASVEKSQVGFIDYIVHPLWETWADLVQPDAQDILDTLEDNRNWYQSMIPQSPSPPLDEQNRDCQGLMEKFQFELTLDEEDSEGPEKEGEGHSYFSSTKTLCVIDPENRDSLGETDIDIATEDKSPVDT
smiles,measurement,setting,value
CCN1C(=O)N[C@@H](c2ccccc2)C1=O,"activity change, negative = inhibition",[1],-1.74% [at 17.2 µM] (inactive)
same,Potency,[2],inactive
same,"activity change, negative = inhibition",[3],1.96% [at 17.2 µM] (inactive)
same,"activity, negative = inhibition",[4],-21.2% [at 17.2 µM] (inactive)
same,Potency,[5],> 20.6 µM (inactive)
same,Potency,[6],> 20.6 µM (inactive)
same,Potency,[7],inactive
same,Potency,[8],inactive
same,"activity change, negative = inhibition",[9]; at 25.7 µM (top of the series),-2.13% (inactive)
same,max response,[9]; measured here: cell count channel max response,-10.1%
same,max response,[9]; measured here: lipid channel max response,-9.51%
same,outcome,[10],inactive
same,Potency,[11],inactive
same,outcome,[12],inactive
same,Potency,[13],inactive
same,Potency,[14],inactive
same,outcome,[15],inactive
same,"activity, negative = inhibition",[16]; parasite line A,-3.65% (inactive)
same,"activity, negative = inhibition",[16]; parasite line B,13.5% (inactive)
same,Potency,3D7,inactive
same,Potency,7G8,inactive
same,Potency,AA1029,inactive
same,Potency,AS120,inactive
same,Potency,ATS189,inactive
same,Potency,C2A,inactive
same,Potency,CP185,inactive
same,Potency,CP191,inactive
same,Potency,CP192,inactive
same,Potency,CP194,inactive
same,Potency,CP201,inactive
same,Potency,CP203,inactive
same,Potency,CP211,inactive
same,Potency,CP215,inactive
same,Potency,CP217,inactive
same,Potency,CP237,inactive
same,Potency,CP238,inactive
same,Potency,CP247,inactive
same,Potency,CP250,inactive
